Here are results for 38 compounds from PubChem BioAssay (NCI).

About 83,000 compounds went through this panel and 20% of them were active in at least one assay; those are over-represented in the sample as a whole.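 A percent growth of 40 corresponds to 60% growth inhibition; 0 means no net growth; -100 means all cells died. Active threshold: below 10.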 Values without a mark were called inactive. Active and inactive are the calls of the source.

This assay has as its system UO-31 renal. The assay can be described thus: NCI-60 one-dose screen, 48 h (100 = growth as untreated, 0 = no growth, -100 = all killed). As to conditions: 10 µM unless noted.
In the case of `Nc1cc2nc3ccccc3sc-2cc1=O`, the growth was 42.8%.

As for `C#Cc1nc(Nc2cc(C)[nH]n2)c2ccccc2n1`, the growth is -36.1% (active). On to `CCOC(=O)c1nc(Nc2cc(C)[nH]n2)c2ccccc2n1`, for which the growth was 76.7%.

For `O=C(/C=C/c1ccc(Cl)cc1)/C=C/c1cc2ccccc2[nH]c1=O`, the growth was 63.9%. `CCOC(=O)c1ccc2c(c1)nc(/C=C/c1ccc(Cl)cc1)n2-c1cc(C(C)(C)C)[nH]n1`: the growth was 46.8%. In the case of `CC(=O)OCC(=O)C1CCC=CC1OC(C)=O` (stereo not drawn) it was 66.4%; in that of `COc1cc(C2CC(=O)c3c(C)nn(-c4nc5ccccc5[nH]4)c3C2)cc(OC)c1OC` (stereo not drawn), 91.1%. In the case of `CC1(C)OCC2OC3(C(=O)O)OC(C)(C)OC3C2O1` (stereo not drawn) it was 94.2%; in that of `COc1ccc(C(=O)c2sc3nc(-c4ccccc4OC)ccc3c2N)cc1OC`, 53.4%; in that of `COc1ccc(C(=O)c2sc3nc4c(cc3c2N)CCCC4)cc1OC`, 55.7%. In the case of `Cc1ccc2c(NCCCN(C)C)c3c(C)nn(C)c3nc2c1` it was 26.5%; in that of `Cc1ccc(NC(=O)c2sc3nc4c(cc3c2N)C(=O)CCC4)cc1C`, 56.6%. As to `COc1c(C2CC(=O)Nc3c2cnn3Cc2ccco2)cc2c(c1OC)OCO2` (stereo not drawn), the growth is 59.4%. As to `Cc1ccn2c(-c3csc(Nc4cccc(O)c4)n3)c(C)nc2c1`, the growth was 40.4%. In the case of `NC(CC(=O)O)C(=O)OCc1ccccc1` (stereo not drawn) it was 71.8%.

Take `O=C1Nc2ccc(Br)cc2C12CC(c1ccccc1)=NN2` (stereo not drawn): the growth was 48.4%. In the case of `Cc1cc(Nc2nc(N3CCNCC3)nc3ccccc23)n[nH]1` it was 64.3%; in that of `CCc1ccccc1NC(=O)c1sc2nc3c(cc2c1N)C(=O)CCC3`, 44.5%; in that of `CCOC(=O)N1CCN(c2nc(Nc3cc(C)[nH]n3)c3ccccc3n2)CC1`, 47.4%. For the compound `CN1CCCCC1CCN1c2ccccc2Sc2ccc(Cl)cc21` (stereo not drawn), the growth was 30.1%. On to `COc1c(Cl)cc(Cl)cc1Cl`, for which the growth is 88.4%.

For the compound `Cc1cc(Nc2nc(N3CCOCC3)nc3ccccc23)n[nH]1`, the growth is 35.4%. Regarding `COc1ccc(C2CC(=O)Nc3c2c(C)nn3-c2nc3ccccc3[nH]2)cc1` (stereo not drawn), the growth was 34.3%.

Take `COc1cc(-c2cc(-c3nc4ccc(Cl)cc4[nH]3)[nH]n2)cc(OC)c1OC`: the growth was 20.6%.

With `Cc1noc(C)c1-c1cc(O)cc(C(O)c2ccccc2)c1` (stereo not drawn), the growth is 16.9%. With `COc1ccc(-c2nc(Nc3cc(C)[nH]n3)c3ccccc3n2)cc1`, the growth was 41%. `Cc1cc(Nc2nc(-c3cccnc3)nc3ccccc23)n[nH]1`: the growth is 60.4%. The figure for `CC#Cc1nc2ccccc2c(=O)[nH]1` is 22.9%. In the case of `O=C(Nc1ccc(F)cc1)Nc1ccc(CCO)cc1` it was 94.1%.

On to `CCCCNC(=O)NS(=O)(=O)c1ccc(N2N=C(c3cc(C)ccc3C)CC2c2cc(OC)c(OC)c(OC)c2)cc1` (stereo not drawn), for which the growth was 32.2%. Take `COc1cc(C2C(C(=O)c3cccs3)=C(O)C(=O)N2CCN2CCOCC2)cc(OC)c1OC` (stereo not drawn): the growth was 97.3%. For the compound `NCc1cn2cc(Cl)sc2n1`, the growth is 88.8%.

Turning to `CCCCCCCCCCCCN1CCCC(C)C1` (stereo not drawn), the growth was 60.8%. The figure for `O=c1c2cccc3c(Nc4ccccn4)ccc(c32)c2nc3ccccc3n12` is 46.6%; for `Cc1ccc(S(=O)(=O)N(CCc2ccc(Cl)cc2)S(=O)(=O)c2ccc(C)cc2)cc1` it is 70%.

Turning to `O=C(N/N=C/c1ccc(O)cc1O)c1cccnc1`, the growth was 22.2%. The figure for `CNC(=S)N/N=C/CSC/C=N/NC(=S)NC` is 71.7%; for `COc1ccc(-c2c(C)noc2-c2ccc(O)cc2O)cc1` it is 87.3%.
